From PubChem BioAssay (NCATS)
Several values for one entry are separate records, joined by “and”; a condition that tells them apart may be missing. Identical values can stand only once. Inconclusive results are not listed. Activity calls are given as the source filed them. The call rests on the fitted dose curve; in most records, active means well fitted cell-killing curve with a large enough effect; inconclusive means small, poorly fitted or top-dose-only effect; inactive means flat fitted curve, though single readings scatter.
On the % scale 0 is the no-effect control and ±100 the full control effect; potency means the concentration at half of the fitted maximal effect.

Assay: Cell Viability - LYMP2-016 (AID 984); further: nearly all actives have a fitted effect of over 55% in size
Conditions: LYMP2-016 lymphoblastoid cell viability, qHTS; series mostly up to 92.2 µM; activity change, negative = cytotoxicity: at the top concentration
Description: NIH Chemical Genomics Center [NCGC]
NIH Molecular Libraries Screening Centers Network [MLSCN]
National Institutes of Environmental Health Sciences [NIEHS]
National Toxicology Program [NTP]
We have developed a 1536-well cell-based assay for quantitative high throughput screening (qHTS) against a number of cell lines to determine in vitro cytotoxicity of small molecules. This particular assay uses a human lymphoblastoid cell line (LYMP2-016) purchased from Coriell Institute for Medical Research.
NCGC Assay Protocol Summary:
The CellTiter-Glo luminescent cell viability assay (Promega) is a homogeneous method to measure the number of viable cells in culture. The end point readout of this assay is based on quantitation of intracellular ATP, an indicator of metabolic activity, using the luciferase reaction. Luciferase catalyzes the oxidation of beetle Luciferin to oxyluciferin and light in the presence of ATP. The luminescent signal is proportional to amount of ATP present.
Using the CellTiter-Glo luminescent cell viability assay, the amount of cellular ATP was measured in the lymphoblastoid cell line with complete culture medium following compound treatment for 24 hours. The assay was performed in opaque white Kalypsys 1536-well plates. In the screen, tetraoctylammonium bromide was used as positive control. Library compounds were measured for their ability to cause acute toxicity in the cell line, as reflected by a decrease in intracellular ATP levels, in a concentration-dependent manner. […] AC50 values were determined from concentration-response data modeled with the standard Hill equation.
qHTS protocol for CellTiter Glo lymphoblastoid cellular assay
[Step] [Parameter] [Value] [Description]
1. Reagent; 5 uL; 2500 lymphoblastoid cells/well
2. Time; 5 hr; 37 C incubation
4. Controls; 23 nL; Tetraoctylammonium bromide 6.4pM to 92 uM
5. Time; 24 hr; 37 C incubation
6. Reagent; 5 uL; CellTiter Glo reagent
7. Time; 30 min; Room Temperature
8. Detection; Luminescence; Viewlux plate reader
Keywords: cell viability, cytotoxicity, lymphoblastoid cell line, luminescence, NTPHTS, NTPHTS_NCGC, NIEHS, DSSTox, MLSMR, MLSCN, NIH Roadmap, qHTS, NCGC
With CC(C)CCON=O the “activity change, negative = cytotoxicity” value was 3.55% (inactive).
With COc1ccc2c(c1OC)C(=O)OC2C1c2cc3c(cc2CCN1C)OCO3 (stereo not drawn) the “activity change, negative = cytotoxicity” value was -10.9% (inactive).
For Oc1cc(Cl)c(Cl)cc1Cl, the “activity change, negative = cytotoxicity” value was -8.13% (inactive).
With O=C/C=C/c1ccccc1 the Potency was “inactive”.
For Clc1ccccc1Cl, the “activity change, negative = cytotoxicity” value was -5.97% (inactive).
With COC1=CC(=O)O[C@@H](/C=C/c2ccccc2)C1 the “activity change, negative = cytotoxicity” value was -13% (inactive).
For O=C1CCO1, the “activity change, negative = cytotoxicity” value was -5.75% (inactive).
With C[C@H]1CCC[C@H](O)CCCCCc2cc(O)cc(O)c2C(=O)O1 the “activity change, negative = cytotoxicity” value was -12.8% (inactive).
With O=C1C=CC(=O)C=C1 the “activity change, negative = cytotoxicity” value was -24.9% (inactive).
In the case of O=Cc1ccco1, the “activity change, negative = cytotoxicity” value is reported as 1.61% (inactive).
With ClC=C(Cl)Cl the “activity change, negative = cytotoxicity” value was 5.38% (inactive).
For O=C1C2CC=CCC2C(=O)N1SC(Cl)(Cl)Cl (stereo not drawn), the Potency was 5.01 µM (active) and 7.94 µM (active).
For O=C(O)C(Cl)(Cl)Cl, the Potency was “inactive”.
For CC(C)Nc1ccc(Nc2ccccc2)cc1, the Potency was 31.6 µM (active).
With C=CCN=C=S the “activity change, negative = cytotoxicity” value was -6.14% (inactive).
In the case of O=[N+]([O-])c1ccccc1, the “activity change, negative = cytotoxicity” value is reported as -5.23% (inactive).
With [O]=[Cr](=[O])([OH])[O][Cr](=[O])(=[O])[OH] the Potency was 10 µM (active) and 12.6 µM (active).
With ClCC1CO1 (stereo not drawn) the “activity change, negative = cytotoxicity” value was -25.1% (inactive).
For CCOC(=O)c1ccccc1C(=O)OCC, the Potency was “inactive”.
With S=C=S the “activity change, negative = cytotoxicity” value was -7.12% (inactive).
For O=CC=O, the “activity change, negative = cytotoxicity” value was -1% (inactive).
With CCCCCl the “activity change, negative = cytotoxicity” value was -3.37% (inactive).
In the case of C[C@]12CCC(=O)C[C@@H]1CC[C@@H]1[C@@H]2CC[C@]2(C)[C@@H](O)CC[C@@H]12, the “activity change, negative = cytotoxicity” value is reported as -3.97% (inactive).
For NNC(N)=O, the “activity change, negative = cytotoxicity” value was -8.97% (inactive).
For O=[N+]([O-])c1ccc(F)c([N+](=O)[O-])c1, the “activity change, negative = cytotoxicity” value was -28.1% (inactive).
In the case of CCCCCCCCOC(=O)c1ccccc1C(=O)OCCCCCCCC, the “activity change, negative = cytotoxicity” value is reported as -7.85% (inactive).
For ClC(Cl)(Cl)Cl, the Potency was “inactive”.
In the case of [O]=[Cd], the “activity change, negative = cytotoxicity” value is reported as 2.66% (inactive).
